Substitutions are numbered along the chain they refer to.

What all share (assay): PBM; 200 nM protein, PBS
What all share (conditions): dsDNA, one strand shown

For assay [1], the target named is HOXD13 (Homo sapiens, UniProt P35453 263-343).
Assay [2] deals with HOXD13 (Homo sapiens, UniProt P35453 263-343, T313A).
The target in assay [3] is T1, PAX4 (Homo sapiens, UniProt O43316 9-242, F177V).
T1 sequence: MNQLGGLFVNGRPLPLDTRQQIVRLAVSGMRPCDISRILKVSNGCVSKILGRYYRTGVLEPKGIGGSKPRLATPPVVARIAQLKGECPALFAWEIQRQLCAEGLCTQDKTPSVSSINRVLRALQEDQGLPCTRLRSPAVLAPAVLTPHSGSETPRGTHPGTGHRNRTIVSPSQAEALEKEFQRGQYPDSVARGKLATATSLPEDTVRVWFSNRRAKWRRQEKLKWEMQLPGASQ

Assay [4] concerns the target T2, PAX4 (Homo sapiens, UniProt O43316 9-242, F177Y).
T2 sequence: T1 sequence with V169Y

In assay [5] the target is T3, PAX4 (Homo sapiens, UniProt O43316 9-242, R227W).
T3 sequence: T1 sequence with V169F, R219W

In assay [6] the target is HOXA4 (Homo sapiens, UniProt Q00056 201-287).
Chain of HOXA4 (Homo sapiens, UniProt Q00056 201-287) (Q00056 201-287): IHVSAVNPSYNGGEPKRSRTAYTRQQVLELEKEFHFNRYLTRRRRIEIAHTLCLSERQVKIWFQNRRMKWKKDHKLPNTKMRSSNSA
In assay [7] the target is PRRX1 (Homo sapiens, UniProt P54821 80-166).
Chain of PRRX1 (P54821 80-166): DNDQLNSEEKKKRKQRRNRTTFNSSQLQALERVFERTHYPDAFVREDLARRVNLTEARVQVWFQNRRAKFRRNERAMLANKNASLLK
For assay [8], the target named is T4, NKX2-6 (Homo sapiens, UniProt A6NCS4 118-204, F151L).
T4 sequence: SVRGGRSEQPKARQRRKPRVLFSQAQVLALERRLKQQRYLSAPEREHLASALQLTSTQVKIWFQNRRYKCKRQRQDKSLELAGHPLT

In assay [9] the target is HOXA4 (Homo sapiens, UniProt Q00056 201-287, W262F).
Chain of HOXA4 (Homo sapiens, UniProt Q00056 201-287, W262F) (Q00056 201-287 W262F): as the sequence (Q00056 201-287) above, with W62F counted along it
The target of assay [10] is HOXC10 (Homo sapiens, UniProt Q9NYD6 254-340, K271E).
Chain of HOXC10 (Q9NYD6 254-340 K271E): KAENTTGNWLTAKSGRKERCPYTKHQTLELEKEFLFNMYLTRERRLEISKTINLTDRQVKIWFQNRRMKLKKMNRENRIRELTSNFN
Assay [11] has as its target PROP1 (Homo sapiens, UniProt O75360 56-141).
In assay [12] the target is PROP1 (Homo sapiens, UniProt O75360 56-141, F88S).
Chain of PROP1 (Homo sapiens, UniProt O75360 56-141, F88S) (O75360 56-141 F88S): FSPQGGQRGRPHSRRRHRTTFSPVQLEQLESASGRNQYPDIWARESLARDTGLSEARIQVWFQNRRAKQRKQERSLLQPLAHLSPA
Assay [13] has as its target VAX1 (Homo sapiens, UniProt Q5SQQ9 86-172).
For assay [14], the target named is VAX1 (Homo sapiens, UniProt Q5SQQ9 86-172, T142I).
Chain of VAX1 (Homo sapiens, UniProt Q5SQQ9 86-172, T142I) (Q5SQQ9 86-172 T142I): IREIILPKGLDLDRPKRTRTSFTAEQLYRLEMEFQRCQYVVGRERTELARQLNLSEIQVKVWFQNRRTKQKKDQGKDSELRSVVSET
The target of assay [15] is CRX (Homo sapiens, UniProt O43186 26-111, R41L).
Chain of CRX (O43186 26-111 R41L): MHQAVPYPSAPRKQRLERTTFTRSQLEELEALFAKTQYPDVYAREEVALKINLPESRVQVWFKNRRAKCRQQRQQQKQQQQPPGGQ
Assay [16] deals with VAX1 (Homo sapiens, UniProt Q5SQQ9 86-172, K157R).
Chain of VAX1 (Homo sapiens, UniProt Q5SQQ9 86-172, K157R) (Q5SQQ9 86-172 K157R): as the sequence (Q5SQQ9 86-172 T142I) above, with I57T, K72R counted along it
Assay [17] has as its target MSX2 (Homo sapiens, UniProt P35548 130-214).
The target of assay [18] is MSX2 (Homo sapiens, UniProt P35548 130-214, F161Y).
Chain of MSX2 (Homo sapiens, UniProt P35548 130-214, F161Y) (P35548 130-214 F161Y): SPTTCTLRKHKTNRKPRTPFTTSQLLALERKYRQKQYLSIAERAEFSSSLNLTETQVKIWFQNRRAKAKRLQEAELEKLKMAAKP
The target of assay [19] is ALX3 (Homo sapiens, UniProt O95076 139-225).
Chain of ALX3 (O95076 139-225): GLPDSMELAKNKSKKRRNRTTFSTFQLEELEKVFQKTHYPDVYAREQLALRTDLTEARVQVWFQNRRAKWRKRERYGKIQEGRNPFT

Chain of HOXD13 (Homo sapiens, UniProt P35453 263-343, T313A) (P35453 263-343 T313A): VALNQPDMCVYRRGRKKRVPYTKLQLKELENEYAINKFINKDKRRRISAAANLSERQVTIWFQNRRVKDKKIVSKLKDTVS
Chain of HOXD13 (Homo sapiens, UniProt P35453 263-343) (P35453 263-343): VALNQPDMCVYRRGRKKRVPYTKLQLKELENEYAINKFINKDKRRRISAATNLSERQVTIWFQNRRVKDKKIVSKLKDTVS
Chain of MSX2 (Homo sapiens, UniProt P35548 130-214) (P35548 130-214): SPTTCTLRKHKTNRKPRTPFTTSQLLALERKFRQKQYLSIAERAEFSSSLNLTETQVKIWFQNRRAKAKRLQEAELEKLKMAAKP
Chain of VAX1 (Homo sapiens, UniProt Q5SQQ9 86-172) (Q5SQQ9 86-172): as the sequence (Q5SQQ9 86-172 T142I) above, with I57T counted along it
Chain of PROP1 (Homo sapiens, UniProt O75360 56-141) (O75360 56-141): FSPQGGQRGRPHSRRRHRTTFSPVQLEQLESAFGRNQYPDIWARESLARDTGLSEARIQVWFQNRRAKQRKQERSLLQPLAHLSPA

For the sequence ATAACTAA, the binding signal in assay [1] was 10.9 upbm affinity estimate (log intensity, higher = more binding, comparable within an allelic series); in [2], 11 upbm affinity estimate (log intensity, higher = more binding, comparable within an allelic series). Consider ATAACGAC, for which the binding signal in [1] is 11 upbm affinity estimate (log intensity, higher = more binding, comparable within an allelic series); in [2], 10.8 upbm affinity estimate (log intensity, higher = more binding, comparable within an allelic series). Take ATAATTCA: the binding signal in assay [3] is 10.7 upbm affinity estimate (log intensity, higher = more binding, comparable within an allelic series); in assay [4] it was 11.1 upbm affinity estimate (log intensity, higher = more binding, comparable within an allelic series); in assay [5], 10.9 upbm affinity estimate (log intensity, higher = more binding, comparable within an allelic series). For ATTTCTTA, the binding signal in assay [6] was 11.1 upbm affinity estimate (log intensity, higher = more binding, comparable within an allelic series). As for AATCATAT, the binding signal was 11 upbm affinity estimate (log intensity, higher = more binding, comparable within an allelic series) in assay [1] and 11 upbm affinity estimate (log intensity, higher = more binding, comparable within an allelic series) in assay [2].

Turning to ATTTTAAC, the binding signal in assay [1] was 11.2 upbm affinity estimate (log intensity, higher = more binding, comparable within an allelic series); in [7] it was 11.9 upbm affinity estimate (log intensity, higher = more binding, comparable within an allelic series).

Turning to CAAGATAA, the binding signal in [6] is 10.9 upbm affinity estimate (log intensity, higher = more binding, comparable within an allelic series). Regarding AGCAAATC, in assay [6], the binding signal was 10.9 upbm affinity estimate (log intensity, higher = more binding, comparable within an allelic series). As to ATTATATG, in assay [3], the binding signal was 10.6 upbm affinity estimate (log intensity, higher = more binding, comparable within an allelic series). As for AAGTGTTA, the binding signal in assay [1] is 10.7 upbm affinity estimate (log intensity, higher = more binding, comparable within an allelic series); in assay [8] it was 10.7 upbm affinity estimate (log intensity, higher = more binding, comparable within an allelic series).

As to ATCGTAAC, the binding signal in assay [1] is 11 upbm affinity estimate (log intensity, higher = more binding, comparable within an allelic series); in [2], 10.9 upbm affinity estimate (log intensity, higher = more binding, comparable within an allelic series).

Turning to AAGATTGT, in [6], the binding signal was 10.7 upbm affinity estimate (log intensity, higher = more binding, comparable within an allelic series).

In the case of ATCATGTC, the binding signal in assay [6] was 11 upbm affinity estimate (log intensity, higher = more binding, comparable within an allelic series); in assay [9], 10.3 upbm affinity estimate (log intensity, higher = more binding, comparable within an allelic series).

For AGTATACA, the binding signal in assay [1] is 10.6 upbm affinity estimate (log intensity, higher = more binding, comparable within an allelic series); in assay [2], 10.7 upbm affinity estimate (log intensity, higher = more binding, comparable within an allelic series). Take ATTGTATA: the binding signal in [3] was 10.5 upbm affinity estimate (log intensity, higher = more binding, comparable within an allelic series).

For the sequence TCCTTTAA, the binding signal in assay [6] was 11.1 upbm affinity estimate (log intensity, higher = more binding, comparable within an allelic series). Consider ATATTATG, for which the binding signal in assay [3] is 10.7 upbm affinity estimate (log intensity, higher = more binding, comparable within an allelic series); in assay [5], 10.9 upbm affinity estimate (log intensity, higher = more binding, comparable within an allelic series).

Regarding CTTAAAAG, the binding signal in assay [6] is 10.4 upbm affinity estimate (log intensity, higher = more binding, comparable within an allelic series). On to AGTTTTAT, for which, in assay [10], the binding signal is 11.3 upbm affinity estimate (log intensity, higher = more binding, comparable within an allelic series).

As for ATAAACGA, the binding signal in assay [1] was 11.4 upbm affinity estimate (log intensity, higher = more binding, comparable within an allelic series); in assay [2], 11.2 upbm affinity estimate (log intensity, higher = more binding, comparable within an allelic series). With ATATACAT, the binding signal in [3] is 10.6 upbm affinity estimate (log intensity, higher = more binding, comparable within an allelic series). Consider TAATAGCA, for which the binding signal in assay [1] is 11 upbm affinity estimate (log intensity, higher = more binding, comparable within an allelic series); in assay [11], 9.06 upbm affinity estimate (log intensity, higher = more binding, comparable within an allelic series); in assay [12], 7.3 upbm affinity estimate (log intensity, higher = more binding, comparable within an allelic series). As for ACATAAAT, the binding signal in [10] is 11.3 upbm affinity estimate (log intensity, higher = more binding, comparable within an allelic series). As for AAGATAAC, the binding signal in assay [6] is 10.8 upbm affinity estimate (log intensity, higher = more binding, comparable within an allelic series). With CTAATATA, the binding signal in assay [3] was 10.8 upbm affinity estimate (log intensity, higher = more binding, comparable within an allelic series); in assay [4], 10.9 upbm affinity estimate (log intensity, higher = more binding, comparable within an allelic series); in assay [5], 10.9 upbm affinity estimate (log intensity, higher = more binding, comparable within an allelic series). With CATATGTA, in assay [6], the binding signal was 10.8 upbm affinity estimate (log intensity, higher = more binding, comparable within an allelic series).

CTCGTTAC: the binding signal was 11.1 upbm affinity estimate (log intensity, higher = more binding, comparable within an allelic series) in assay [1] and 10.9 upbm affinity estimate (log intensity, higher = more binding, comparable within an allelic series) in assay [2].

Consider ATTAAACA, for which the binding signal in assay [1] is 11.3 upbm affinity estimate (log intensity, higher = more binding, comparable within an allelic series); in [2], 11.2 upbm affinity estimate (log intensity, higher = more binding, comparable within an allelic series). In the case of GATTTGAA, the binding signal in assay [6] was 10.8 upbm affinity estimate (log intensity, higher = more binding, comparable within an allelic series). For the sequence AATATAGT, the binding signal was 11 upbm affinity estimate (log intensity, higher = more binding, comparable within an allelic series) in assay [1] and 11.1 upbm affinity estimate (log intensity, higher = more binding, comparable within an allelic series) in assay [2]. With ATTCAAGC, in [6], the binding signal was 11 upbm affinity estimate (log intensity, higher = more binding, comparable within an allelic series). Regarding TGATAAAA, the binding signal was 11.3 upbm affinity estimate (log intensity, higher = more binding, comparable within an allelic series) in assay [1] and 11.2 upbm affinity estimate (log intensity, higher = more binding, comparable within an allelic series) in assay [2]. For CTTAGTTA, the binding signal in assay [6] is 11 upbm affinity estimate (log intensity, higher = more binding, comparable within an allelic series).

Turning to CGTTATTA, the binding signal in assay [1] was 11.2 upbm affinity estimate (log intensity, higher = more binding, comparable within an allelic series); in [2], 11.1 upbm affinity estimate (log intensity, higher = more binding, comparable within an allelic series). For ACGAAATA, in assay [6], the binding signal is 10.7 upbm affinity estimate (log intensity, higher = more binding, comparable within an allelic series).

As to TAAATGAA, the binding signal in assay [1] was 10.9 upbm affinity estimate (log intensity, higher = more binding, comparable within an allelic series); in assay [2], 10.9 upbm affinity estimate (log intensity, higher = more binding, comparable within an allelic series). Take ATGATATA: in assay [3], the binding signal was 10.7 upbm affinity estimate (log intensity, higher = more binding, comparable within an allelic series). Consider ATATAATC, for which the binding signal is 10.6 upbm affinity estimate (log intensity, higher = more binding, comparable within an allelic series) in [3]; 10.1 upbm affinity estimate (log intensity, higher = more binding, comparable within an allelic series) in [13]; 10.1 upbm affinity estimate (log intensity, higher = more binding, comparable within an allelic series) in [14]; 12.3 upbm affinity estimate (log intensity, higher = more binding, comparable within an allelic series) in assay [15]; 9.94 upbm affinity estimate (log intensity, higher = more binding, comparable within an allelic series) in [16]. Turning to AAGTTATT, the binding signal was 10.9 upbm affinity estimate (log intensity, higher = more binding, comparable within an allelic series) in assay [1]; 10.1 upbm affinity estimate (log intensity, higher = more binding, comparable within an allelic series) in assay [13]; 10.8 upbm affinity estimate (log intensity, higher = more binding, comparable within an allelic series) in [2]; 9.9 upbm affinity estimate (log intensity, higher = more binding, comparable within an allelic series) in assay [14]; 9.7 upbm affinity estimate (log intensity, higher = more binding, comparable within an allelic series) in assay [16]. For the sequence ATTACTTC, the binding signal in assay [17] is 11.6 upbm affinity estimate (log intensity, higher = more binding, comparable within an allelic series); in [18], 11.5 upbm affinity estimate (log intensity, higher = more binding, comparable within an allelic series). As for AAGCAAAT, the binding signal in [17] is 11.3 upbm affinity estimate (log intensity, higher = more binding, comparable within an allelic series); in assay [18] it was 11.1 upbm affinity estimate (log intensity, higher = more binding, comparable within an allelic series). For the sequence TGAGATAA, the binding signal in [19] is 9.8 upbm affinity estimate (log intensity, higher = more binding, comparable within an allelic series). In the case of ACCTCAAT, the binding signal is 11 upbm affinity estimate (log intensity, higher = more binding, comparable within an allelic series) in assay [17] and 10.9 upbm affinity estimate (log intensity, higher = more binding, comparable within an allelic series) in assay [18]. With GACCATTA, the binding signal in [17] is 11.8 upbm affinity estimate (log intensity, higher = more binding, comparable within an allelic series); in assay [18], 11.7 upbm affinity estimate (log intensity, higher = more binding, comparable within an allelic series). Turning to GATATGGA, the binding signal in assay [19] is 9.24 upbm affinity estimate (log intensity, higher = more binding, comparable within an allelic series). ACCGATAA: the binding signal in assay [17] was 11.2 upbm affinity estimate (log intensity, higher = more binding, comparable within an allelic series); in assay [18], 11.1 upbm affinity estimate (log intensity, higher = more binding, comparable within an allelic series).

With CAATCCGA, the binding signal in [17] was 10.8 upbm affinity estimate (log intensity, higher = more binding, comparable within an allelic series); in assay [18] it was 10.8 upbm affinity estimate (log intensity, higher = more binding, comparable within an allelic series). For the sequence ACATGTTA, the binding signal in [17] was 10.7 upbm affinity estimate (log intensity, higher = more binding, comparable within an allelic series). As to AATCGCAT, the binding signal is 10.9 upbm affinity estimate (log intensity, higher = more binding, comparable within an allelic series) in [17] and 10.8 upbm affinity estimate (log intensity, higher = more binding, comparable within an allelic series) in assay [18]. As for ATAAATAC, the binding signal is 11.3 upbm affinity estimate (log intensity, higher = more binding, comparable within an allelic series) in assay [17] and 11.3 upbm affinity estimate (log intensity, higher = more binding, comparable within an allelic series) in assay [18].

Turning to AAACGATG, the binding signal in assay [17] was 10.6 upbm affinity estimate (log intensity, higher = more binding, comparable within an allelic series).

For the sequence ATTTCTAA, the binding signal is 11.2 upbm affinity estimate (log intensity, higher = more binding, comparable within an allelic series) in [17] and 11 upbm affinity estimate (log intensity, higher = more binding, comparable within an allelic series) in [18]. In the case of CATAAATG, the binding signal in assay [10] is 11.2 upbm affinity estimate (log intensity, higher = more binding, comparable within an allelic series). In the case of GGAAATAA, the binding signal in assay [17] was 11.7 upbm affinity estimate (log intensity, higher = more binding, comparable within an allelic series); in [18] it was 11.4 upbm affinity estimate (log intensity, higher = more binding, comparable within an allelic series). With ACAGATTG, the binding signal is 10.8 upbm affinity estimate (log intensity, higher = more binding, comparable within an allelic series) in [17] and 10.8 upbm affinity estimate (log intensity, higher = more binding, comparable within an allelic series) in assay [18].

For the origin of these results see publication PMC11006913.
